High-throughput results from PubChem BioAssay.
HP1b chromo inh: inhibitors of HP1-beta chromodomain binding to methylated histone tails. Potency, µM (doses to about 114 µM), for the others: at the top dose activity change, negative = inhibition, hits mostly inhibitors. P83916. AlphaScreen HP1-beta / biotin-H3K9me3 peptide binding. hit rate 0.56% among 390,000; also: nearly all actives have a fitted effect of over 70% in size
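Compound inhibition of the preformed complex between 50 nM HP1-beta and 50 nM biotinylated H3K9me3 peptide was read by AlphaScreen. Buffer was PBS pH 7.4 with 0.01% Tween-20. Incubations ran 30 min at room temperature, with 10 ug/mL donor/acceptor beads.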
JMJD2A Tudor inh: JMJD2A Tudor domain (human) inhibition; AlphaScreen JMJD2A-Tudor / H3K4me3 peptide binding; hit rate 4.4% among 390,000; Potency, µM (titrated, usually from 114 µM), for the others: top-dose activity change, negative = inhibition, actives largely listed as inhibitors; also: % is scaled to controls: 0 for no effect and ±100 for the full control effect; nearly all actives have a fitted effect of over 50% in size
12-LOX inh: inhibitors of human 12S-lipoxygenase ALOX12. purified 12hLO, xylenol orange hydroperoxide absorbance. AID 1671190. hit rate 1.1% among 580,000. Potency, µM (series often up to 108 µM), inactives show at the highest dose activity change, negative = inhibition, usual class: inhibitors; also: % is scaled to controls: 0 for no effect and ±100 for the full control effect
Target sequence (P18054 whole entry, looked up): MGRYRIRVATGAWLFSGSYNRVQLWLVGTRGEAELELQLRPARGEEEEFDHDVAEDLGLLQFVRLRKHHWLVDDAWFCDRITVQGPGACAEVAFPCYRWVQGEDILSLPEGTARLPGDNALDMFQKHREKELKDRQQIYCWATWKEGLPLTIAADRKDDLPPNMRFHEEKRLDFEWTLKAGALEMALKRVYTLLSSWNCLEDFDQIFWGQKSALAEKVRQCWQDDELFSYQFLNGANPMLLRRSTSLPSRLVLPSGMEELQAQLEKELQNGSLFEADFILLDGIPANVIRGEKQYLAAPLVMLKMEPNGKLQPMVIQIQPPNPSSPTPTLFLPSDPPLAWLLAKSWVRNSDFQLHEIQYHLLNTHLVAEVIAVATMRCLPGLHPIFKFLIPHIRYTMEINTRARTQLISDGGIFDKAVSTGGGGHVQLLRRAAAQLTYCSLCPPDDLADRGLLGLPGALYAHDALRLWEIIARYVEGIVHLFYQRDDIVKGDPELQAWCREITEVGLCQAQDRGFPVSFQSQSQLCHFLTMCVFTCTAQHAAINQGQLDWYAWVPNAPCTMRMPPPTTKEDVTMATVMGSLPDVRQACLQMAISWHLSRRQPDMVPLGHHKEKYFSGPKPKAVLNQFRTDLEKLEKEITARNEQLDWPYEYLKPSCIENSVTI
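Purified human 12hLO (150 nM final) in 25 mM Hepes, 0.01% Triton X-100, pH 7.0 was preincubated 15 min at room temperature with compound. Then 40 uM arachidonic acid was added, 30 min. Hydroperoxide was read by Fe-XO absorbance ratio 573/405 nm.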
Sfp inh: inhibitors of Bacillus subtilis Sfp phosphopantetheinyl transferase. hit rate 3.5% among 310,000. Potency, µM, for the others: largest response in the series, negative = inhibition, most hits filed as inhibitors. Biochemical Sfp PPTase activity, qHTS. Q9F4F7. AID 1490;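 also: the enzyme is Sfp with the accession as filed and its product quenches rhodamine fluorescence; 0% = enzyme reaction without inhibitor and -100% = no enzyme wells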
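Sfp 15 nM + cpd, 15 min RT; start w/ rhodamine-CoA 5 uM, BHQ-2-YbbR 12.5 uM (final); 50 mM Hepes pH 7.6, 10 mM MgCl2, 0.01% NP-40, 0.01% BSA; read 525/598 nm at 0 and 30 min.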
G9a inh: inhibitors of human histone lysine methyltransferase G9a. AID 504332. Q96KQ7. hit rate 8.8% among 350,000. G9a H3K9 monomethylation, AlphaScreen, 2 h. Potency, µM (doses to about 102 µM), inactives show top-dose activity, negative = inhibition, most hits filed as inhibitors; also: % is scaled to controls: 0 for no effect and ±100 for the full control effect; nearly all actives have a fitted effect of over 75% in size
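Step 1: enzyme (final 20 nM) with compound, 15 min RT. Step 2: substrate peptide 500 nM and SAM 20 uM, 2 h RT. Step 3: anti-H3K9me1 antibody and AlphaScreen beads, 10 min, then plate read.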
BAZ2B inh: BAZ2B (human) inhibition | AlphaScreen BAZ2B-H3K14Ac peptide displacement | Potency, µM (highest dose often 114 µM), for inactives: at the top dose activity change, negative = inhibition, most hits filed as inhibitors | hit rate 4.4% among 360,000 | AID 504333; also: % is scaled to controls: 0 for no effect and ±100 for the full control effect; nearly all actives have a fitted effect of over 60% in size
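Compounds, titrated to a top concentration of 110 uM, were incubated 30 min at room temperature with preformed BAZ2B/acetyl-K14 H3 peptide complex (50 nM each). Proximity signal was measured by AlphaScreen after 20 min with beads.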
* hit, by the source's call; ? = inconclusive; · = not tested or not shown; [ ] = dose if it differs, or a comment. Most compounds without a hit are left out; they make up all but 8.7% or so of the library. Calls follow the shape of the dose curve; as a rule, active = well fitted curve in the direction sought with a large enough effect; inconclusive = small, poorly fitted or top-dose-only effect, or another doubt; inactive = no such curve, though single readings can be large; an effect the other way counts as inactive or inconclusive. Potency is read from the fitted curve at half-maximal effect.

SMILES	HP1b chromo inh	JMJD2A Tudor inh	12-LOX inh	Sfp inh	G9a inh	BAZ2B inh
COCc1ccc(CNC(=O)/C=C/c2sccc2C)cc1	·	·	-23%	·	·	·
CCOC(=O)/C(=C/c1ccc(OC(=O)c2ccncc2)cc1)C(C)=O	24%	-10%	-5%	-66%	22µM*	2%
CSCCCN1CCC2(Cc3ccccc3CNC2=O)C1 (stereo unspecified)	·	·	7%[12.5 µM]	·	·	·
O=C/C=C/c1cccc([N+](=O)[O-])c1	·	·	-5%	·	·	·
COc1ccc(-c2ccc(/C=N/NC(=O)Cc3nnc(N)s3)o2)cc1Cl	1%	-29%	358%	?	20µM*	?
COc1ccc(Cl)cc1CNC(=O)c1scnc1C	·	·	-22%	·	·	·
O=C(N/N=C1/CCS(=O)(=O)c2ccc(F)cc21)c1ccccn1	41%	13µM*	-2%	-92%	11%	20µM*
COc1ccc(-c2cc(C(=O)NC3CC3)c3c(C4CCCNC4)noc3n2)cc1 (stereo unspecified)	·	·	5%[6.33 µM]	·	·	·
CC(C)c1ccc(O)c(NC(=S)NC(=O)c2cccnc2)c1	15%	3%	-11%	1%	-14%	-15%
Cc1nnc(NC(=O)CSc2nc3[nH]ncc3c(=O)[nH]2)s1	34%	-7%	-5%	8%	35µM*	-24%
C/C(=N\Nc1nc2ccccc2nc1C)c1ccccc1O	-8%	-21%	-4%	14%	22µM*	-13%
CC1(C)C2CCC(C2)C1(C)NC(=O)CNCc1cccs1 (stereo unspecified)	?	25µM*	-26%	89µM*	11µM*	·
O=C(c1cccc(Cl)c1)N1CCN(C2CCCCCC2)CC1	25µM*	7.9µM*	?	-9%	20µM*	45µM*
Cc1ccc(NC(=O)CSc2nnc(C)c(=O)[nH]2)cc1	56%	-9%	-6%	·	4%[59 µM]	-23%
Cc1ccccc1-c1noc(CN(C)C(C)c2cc3ccccc3o2)n1 (stereo unspecified)	·	·	13%	·	·	·
Fc1cccc(Cl)c1CSc1ccc(-c2ccccn2)nn1	·	·	55%	·	·	·
COCCCNc1nc2nonc2nc1N1C[C@H]2CC[C@H]1C2	3%	-15%	8%	10%	·	9%
COc1ccc(CN2C(=O)CN=C2Nc2cc(C)ccc2C)cc1	20%	-21%	?	6%	?	?
O=S(=O)(c1ccc(Br)cc1)N1CCC(n2cnnc2C2CC2)CC1	·	·	7%	·	·	·
CC(C)=NO[C@@H](C)c1cn([C@@H]2COC[C@@H]2O)nn1	·	·	·	3%	·	·
Cc1cc(C)n(-c2ccc(NC(=O)C3CCN(Cc4nnc(C)o4)CC3)cc2)n1	·	·	14%	·	·	·
COc1cc(-c2nn3c(-c4ccccc4)nnc3s2)cc(OC)c1OC	23%	-21%	-25%	-4%	45µM*	1%
COc1ccc(OC)c(C(=O)c2ccc([N+](=O)[O-])cc2)c1	-29%[57 µM]	89µM*	-11%	·	·	·
Cc1ccc(/C=C/C(=O)OCC(=O)NCCN2C(=O)CSC2=O)o1	22%	-14%	2%	32µM*	50µM*	-23%
CN(C)c1ccc(C(CNC(=O)c2ccccc2)N2CCc3ccccc32)cc1 (stereo unspecified)	?	13µM*	-27%	·	13µM*	11µM*
SMILES	HP1b chromo inh	JMJD2A Tudor inh	12-LOX inh	Sfp inh	G9a inh	BAZ2B inh
CCOc1ccc(C(C)=O)cc1COC(=O)COc1ccc(Cl)c(C)c1	·	·	1%	·	·	·
Cc1cccc(NC(=O)CC(=O)Nc2cccc(C)c2)c1	25%	-2%	16%	4%	18%	2%
CCCCNS(=O)(=O)c1ccc2nc(SCC(=O)c3ccccc3OC)[nH]c2c1	28%	-16%	-12%	15%	35µM*	0%
NC(=O)c1ccccc1NC(=S)NC(=O)CCc1ccccc1	?	79µM*	?	28µM*	4.5µM*	-6%
O=S(=O)(N[C@@H]1C[C@H](Cn2cc(-c3cccnc3)nn2)[C@@H](O)[C@H]1O)c1ccccc1	·	·	20µM*	·	·	·
CN(C)c1ccc(C=Cc2ccnc3c(O)cccc23)cc1	·	·	11µM*	·	·	·
COc1ccccc1NC(=O)CCS(=O)(=O)c1cc2c3c(c1)CCN3C(=O)CC2	11%	?	?	·	20µM*	-2%
O=C(OCc1ccccc1F)c1cccc(S(=O)(=O)N2CCCCC2)c1	·	·	4%	·	·	·
CN1Cc2cccn2CC1CNC(=O)c1cccs1 (stereo unspecified)	·	·	36%	·	·	·
Cc1ccc(/C=C/C(=O)OCC(=O)NCc2ccccc2)o1	-10%	-13%	-6%	·	45µM*	1%
Cc1cc(C)[n+]2[nH]c(N)c(N=Nc3ccccc3)c2n1	-5%	-30%	?	22%	?	?
Nc1nnc(-c2cccc([N+](=O)[O-])c2)s1	43%	-1%[57.1 µM]	23%	16%	0%	5%
CC(=O)c1nc2ccccc2n1S(=O)(=O)c1ccc(Cl)cc1	28%	-24%	5%	8%	-119%	56µM*
COc1ccc([N+](=O)[O-])cc1NC(=O)CS(=O)(=O)c1ccc(C)cc1	36%	-15%	3%	18%	8%[12.7 µM]	-13%
FC(F)n1c(CSc2nnc3c(Cl)cc(C(F)(F)F)cn23)nc2ccccc21	·	·	16%	·	·	·
O=C(CC(Nc1ccc(Cl)cc1Cl)C(=O)O)c1ccccc1 (stereo unspecified)	21%[57 µM]	6%	3%	14µM*	?	-17%
CC1NC(=O)NC1CCCCCC(=O)NCCc1ccccc1 (stereo unspecified)	?	3.5µM*	-6%	-4%	?	0.89µM*
